Hits are enriched below; roughly 8.1% of the tested compounds scored in any of these assays.
KB-3-1 tox: qHTS assay for MDR1-selective chemotherapeutics: Primary screen using the parental adenocarcinoma cell KB-3-1; KB-3-1 viability, CellTiter-Glo ATP luminescence, 72 h; Potency, µM (titrated, usually from 46.1 µM), hits mostly cytotoxic; hit rate 1.4% among 400,000; further: nearly all actives have a fitted effect of over 60% in size
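Viability of parental KB-3-1 cells, measured by CellTiter-Glo luminescence, followed a 72 h incubation at 37 °C with pinned compounds in phenol-red-free DMEM containing 10% FBS.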
MCF10A rerep: A quantitative high throughput screen for small molecules that induce DNA re-replication in MCF 10a normal breast cells | MCF 10A DNA re-replication, Hoechst nuclear intensity, 48 h | Potency, µM (top dose mostly 46.1 µM), actives largely listed as activators | hit rate 2.9% among 350,000; further: nearly all actives have a fitted effect of over 50% in size
SW480 rereplic: A quantitative high throughput screen for small molecules that induce DNA re-replication in SW480 colon adenocarcinoma cells; Potency, µM (titrated, usually from 46.1 µM), actives largely listed as activators; hit rate 1.8% among 340,000; SW480 DNA re-replication, Hoechst DNA content imaging, 48 h; further: nearly all actives have a fitted effect of over 55% in size
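250 cells/well; 23 nL cpd via pin tool; 48 hr, 37 C, 5% CO2; Hoechst 40 min; imager read of total nuclear intensity, ex 405/em 500-530 nm.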
KB-V1 MDR tox: qHTS assay for MDR1-selective chemotherapeutics: Primary screen using the drug-selected MDR subline cells KB-V1; hit rate 3.4% among 400,000; KB-V1 MDR cells viability, CellTiter-Glo, 72 h; Potency, µM (top dose mostly 46.1 µM), hits mostly cytotoxic; further: nearly all actives have a fitted effect of over 60% in size
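qHTS viability screen in drug-selected KB-V1 MDR cells: 72 h compound treatment at 37 degrees C, ATP luminescence end point.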
ELG1 repair inh: qHTS screen for small molecules that inhibit ELG1-dependent DNA repair in human embryonic kidney (HEK293T) cells expressing luciferase-tagged ELG1; hit rate 2.3% among 330,000; HEK293T ELG1-luciferase reporter, luminescence, 16 h; DNA damage induced by 5-fluorouridine; Potency, µM (series often up to 46.1 µM), hits mostly inhibitors; further: nearly all actives have a fitted effect of over 55% in size
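5-Fluorouridine DNA damage + compound/DMSO, 2,000 cells/well, 16 h, 37 °C/5% CO2. ONE-Glo, 30 min RT, luminescence. Readout = decrease in reporter signal.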
Each line names hits and unclear results; the compound was inactive in the other large screens. The call rests on the fitted dose curve; in most records, active means well fitted curve in the direction sought with a large enough effect; inconclusive means small, poorly fitted or top-dose-only effect, or another doubt; inactive means no such curve, though single readings can be large; an effect the other way counts as inactive or inconclusive.

Cc1cccc(NC(=O)CSc2nc3ccc(N4C(=O)c5ccccc5C4=O)cc3s2)c1C	MCF10A rerep 9.2µM, SW480 rereplic inconclusive
COc1cc(-c2nnc(-c3ccccc3)o2)cc(OC)c1OC	KB-V1 MDR tox 9.2µM, ELG1 repair inh 23µM
C[C@@H]1CNC(=O)c2c(C(=O)N[C@H](C)c3ccccc3)ncn21	KB-V1 MDR tox inconclusive (no result: MCF10A rerep, SW480 rereplic, ELG1 repair inh)
CSC1=NC(C(Cl)(Cl)Cl)N=C(c2ccc(C)cc2)N1 (stereo unspecified)	KB-3-1 tox 1.03µM, MCF10A rerep 1.84µM, SW480 rereplic inconclusive, KB-V1 MDR tox 1.3µM, ELG1 repair inh inconclusive
COc1ccc(/C=N/NC(=O)c2[nH]c3ccc(Br)cc3c2-c2ccccc2)cc1	KB-3-1 tox 0.82µM, MCF10A rerep 0.206µM, SW480 rereplic 1.16µM, KB-V1 MDR tox 1.03µM
CC1Cc2nc(SCC(=O)N3CCOCC3)n(-c3ccccc3)c(=O)c2S1 (stereo unspecified)	none
COc1ccc(C(C(=O)NC2CCCCC2)N(C(=O)CCl)c2cccc(Cl)c2)cc1 (stereo unspecified)	KB-3-1 tox 18µM, MCF10A rerep 21µM, SW480 rereplic inconclusive, KB-V1 MDR tox 16µM, ELG1 repair inh inconclusive
Cc1cc(C)c2c(N)c(C(=O)Nc3ccc(C)c(C)c3)sc2n1	MCF10A rerep inconclusive, SW480 rereplic inconclusive, ELG1 repair inh inconclusive
COc1cc(/C=N/NC(=O)c2ccc(C)nc2)cc([N+](=O)[O-])c1O	none
O=C(c1ccccc1)C1OC1C(=O)c1ccccc1 (stereo unspecified)	KB-3-1 tox inconclusive, MCF10A rerep 9.2µM, SW480 rereplic 15µM, KB-V1 MDR tox inconclusive (no result: ELG1 repair inh)
Cc1cccc(C)c1NC(=O)c1cc2c(=O)c3ccccc3oc2nc1C(F)(F)F	KB-V1 MDR tox 2.1µM
O=c1c2ccccc2nc(COc2ccccc2)n1/N=C/c1cc([N+](=O)[O-])ccc1O	KB-3-1 tox inconclusive, KB-V1 MDR tox 7.31µM
Cc1oc2ccc(NS(=O)(=O)c3ccc(F)cc3)cc2c1C(=O)O	none
CCN1CCN(c2nc3c(C)cccn3c(=O)c2/C=C(\C#N)C(=O)NC)CC1	MCF10A rerep 5.8µM
Cc1ccc(NC2SC(=O)N(CC(=O)O)C2=O)cc1 (stereo unspecified)	none
Cc1ccccc1NC1=C(C(=O)c2ccccc2)N(C)S(=O)(=O)c2ccccc21	KB-V1 MDR tox inconclusive
O=C(NCc1ccc(F)cc1)c1cc(S(=O)(=O)N2CCCCC2)c[nH]1	none
N#CC1=C(N)SC2(CCCCC2)SC1c1ccccc1 (stereo unspecified)	none
Cc1ccc(Cl)cc1N1CCN(C(=O)C2CCN(S(=O)(=O)c3c(C)nn(C)c3C)CC2)CC1	MCF10A rerep inconclusive, SW480 rereplic inconclusive, ELG1 repair inh 18µM
O=C(CSc1nnc(-c2ccccc2)c(-c2ccccc2)n1)NC1CCS(=O)(=O)C1 (stereo unspecified)	none
FC(F)(F)c1ccc(/C=N/n2c(COc3ccccc3)n[nH]c2=S)cc1	KB-V1 MDR tox inconclusive
CCOc1ccc(NS(=O)(=O)c2cccc(C(=O)N3CCN(C/C=C/c4ccccc4)CC3)c2)cc1	KB-3-1 tox 18µM, MCF10A rerep inconclusive, KB-V1 MDR tox 6.5µM (no result: ELG1 repair inh)
Cc1nc2ccccn2c1C(=O)CSc1ccc(Cl)cc1Cl	KB-V1 MDR tox inconclusive
C/C(Cl)=C\Cn1c(O)c(N=NC(N)=S)c2cc(Br)ccc21	KB-3-1 tox inconclusive, MCF10A rerep inconclusive, SW480 rereplic inconclusive, KB-V1 MDR tox inconclusive
Cc1ccc(NC(=O)Cc2ccccc2Cl)cc1S(=O)(=O)N(C)C	KB-3-1 tox inconclusive, MCF10A rerep inconclusive, KB-V1 MDR tox 23.1µM, ELG1 repair inh inconclusive
CN(/N=C/c1ccc(Br)o1)C1=NS(=O)(=O)c2ccccc21	MCF10A rerep 23.1µM, SW480 rereplic inconclusive
CC(C)(C)c1ccc(CC(=O)N2CCC2(C)C(=O)Nc2ccc(F)cc2F)cc1 (stereo unspecified)	none (no result: MCF10A rerep, SW480 rereplic, ELG1 repair inh)
Cc1cccc(OCC(=O)NCCc2nc3ccccc3[nH]2)c1C	none (no result: MCF10A rerep, SW480 rereplic, ELG1 repair inh)
CCCn1c(C(C)NC(C)=O)nc2ccccc21 (stereo unspecified)	none
CCOc1ccc(CC2NCCc3cc(OCC)c(OCC)cc32)cc1OCC (stereo unspecified)	KB-3-1 tox inconclusive, MCF10A rerep inconclusive, SW480 rereplic inconclusive, KB-V1 MDR tox inconclusive, ELG1 repair inh 15µM
COC(=O)c1[nH]c2ccccc2c1NC(=O)CNC1CCCCC1	MCF10A rerep inconclusive, KB-V1 MDR tox 18µM, ELG1 repair inh inconclusive
Cc1cccc2sc(NNC(=O)C3COc4ccccc4O3)nc12 (stereo unspecified)	none
Cc1nnc(NC(=O)c2ccc(S(=O)(=O)N3CCCCC3)cc2)s1	none
CCOc1ccc(NC(=O)COC(=O)c2cc(S(=O)(=O)N3CCCC3)ccc2C)cc1	MCF10A rerep inconclusive
CCc1nnc(NC(=O)C2CCC(CNc3c(N4CCCCC4)c(=O)c3=O)CC2)s1 (stereo unspecified)	SW480 rereplic inconclusive, ELG1 repair inh inconclusive
